According to the supplement of paper PMC10849652:
Of roughly 8,800 targets only a part is listed; those with a hit were picked by preference. About 0.5% of all pairs of compound and target were hits.

Legend:
Assay in all cases: log2 fold change, soluble protein after heating vs DMSO (PISA); higher = thermal stabilisation; K562 lysate, 10 uM; active = over 0.2 and 3.5 SD of the protein, either way, in both replicates (recomputed)
alvocidib = compound: CN1CC[C@H](c2c(O)cc(O)c3c(=O)cc(-c4ccccc4Cl)oc23)[C@H](O)C1 [alvocidib]
How it was run: (§1)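 Pellets of K562 cells were dounce-homogenised in PBS pH 7.4 with 1 mM MgCl2, and the crude extract was held at 1 mg/mL protein for a 30 min treatment with 10 μM compound. Aliquots were heated for 3 min over 48°C-58°C and pooled before NP-40 was added to 0.5% at 4°C. The supernatant from 21,000xg for 90 min was quantified by TMTpro 16plex LC-MS/MS with channel sums equalised. Values are reported from duplicates as log-two fold change in thermal stability relative to solvent controls.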

pictilisib = compound: CS(=O)(=O)N1CCN(Cc2cc3nc(-c4cccc5[nH]ncc45)nc(N4CCOCC4)c3s2)CC1 [pictilisib]
How it was run: as §1

[1] = compound: C[C@H](C1=CC=C(C=C1)C(=O)NC2=C3C=CNC3=NC=C2)N
How it was run: as §1

gandotinib = compound: Cc1cc(Nc2cc(CN3CCOCC3)c3nc(C)c(Cc4ccc(Cl)cc4F)n3n2)n[nH]1 [gandotinib]
How it was run: as §1

bafetinib = compound: Cc1ccc(NC(=O)c2ccc(CN3CC[C@H](N(C)C)C3)c(C(F)(F)F)c2)cc1Nc1nccc(-c2cncnc2)n1 [bafetinib]
How it was run: as §1

[2] = compound: Cc1cccc(CC(=O)N2CCc3c2ccc(-c2cn(C)c4ncnc(N)c24)c3F)n1
How it was run: as §1

defactinib = compound: CNC(=O)c1ccc(Nc2ncc(C(F)(F)F)c(NCc3nccnc3N(C)S(C)(=O)=O)n2)cc1 [defactinib]
How it was run: as §1

encorafenib = compound: COC(=O)N[C@@H](C)CNc1nccc(-c2cn(C(C)C)nc2-c2cc(Cl)cc(NS(C)(=O)=O)c2F)n1 [encorafenib]
How it was run: as §1

[3] = compound: COC(=O)[C@H](CCSC)NC(=O)C1=C(C=C(C=C1)NC[C@H](CS)N)C2=CC=CC=C2
How it was run: as §1

alisertib = compound: COc1cc(Nc2ncc3c(n2)-c2ccc(Cl)cc2C(c2c(F)cccc2OC)=NC3)ccc1C(=O)O [alisertib]
How it was run: as §1

[4] = compound: COc1cc2nc(-c3cc(F)ccc3O)nc(N[C@@H]3CNC[C@H]3C(C)(C)O)c2cc1OC
How it was run: as §1

gefitinib = compound: COc1cc2ncnc(Nc3ccc(F)c(Cl)c3)c2cc1OCCCN1CCOCC1 [gefitinib]
How it was run: as §1

lapatinib = compound: CS(=O)(=O)CCNCc1ccc(-c2ccc3ncnc(Nc4ccc(OCc5cccc(F)c5)c(Cl)c4)c3c2)o1 [lapatinib]
How it was run: as §1

tozasertib = compound: Cc1cc(Nc2cc(N3CCN(C)CC3)nc(Sc3ccc(NC(=O)C4CC4)cc3)n2)n[nH]1 [tozasertib]
How it was run: as §1

Tubastatin A = compound: CN1CCc2c(c3ccccc3n2Cc2ccc(C(=O)NO)cc2)C1 [Tubastatin A]
How it was run: as §1

[5] = compound: CNc1nc(-c2ccc3c(N)n[nH]c3c2)cc(N2C[C@@H](C(=O)NC3CCCCC3)CC[C@H]2C)n1
How it was run: as §1

crizotinib = compound: C[C@@H](Oc1cc(-c2cnn(C3CCNCC3)c2)cnc1N)c1c(Cl)ccc(F)c1Cl [crizotinib]
How it was run: as §1

duvelisib = compound: C[C@H](Nc1ncnc2nc[nH]c12)c1cc2cccc(Cl)c2c(=O)n1-c1ccccc1 [duvelisib]
How it was run: as §1

doramapimod = compound: Cc1ccc(-n2nc(C(C)(C)C)cc2NC(=O)Nc2ccc(OCCN3CCOCC3)c3ccccc23)cc1 [doramapimod]
How it was run: as §1

[6] = compound: CNC(=O)C1=CC=CC=C1NC2=NC(=NC=C2Cl)NC3=C(C=C(C=C3)N4CCOCC4)OC
How it was run: as §1

Measured: log2 fold change

TUBA4A (UniProt C9JQ00)
inactive: alvocidib 0.074 | pictilisib -0.2 | [1] -0.094 | gandotinib -0.142 | bafetinib -0.368 | [2] 0.228

TEC (UniProt P42680)
inactive: defactinib 0.07 | encorafenib -0.044 | [3] -0.036 | alisertib -0.086 | [4] -0.028 | gefitinib -0.027 | lapatinib 0.007 | tozasertib -0.198

TNIK isoform 5 (UniProt Q9UKE5)
inactive: alvocidib 0.012 | Tubastatin A -0.015 | [5] -0.04 | [4] 0.214 | lapatinib -0.098 | pictilisib 0.046 | crizotinib -0.035 | [1] 0.051 | duvelisib 0.009 | gandotinib 0.025 | doramapimod 0.311 | bafetinib -0.055 | [2] -0.02

TMEM154 (UniProt Q6P9G4)
inactive: Tubastatin A 0.063 | [5] -0.099 | encorafenib -0.015 | [3] 0.023 | crizotinib 0.035 | duvelisib 0.039 | tozasertib 0.03 | doramapimod -0.146

THAP9 (UniProt Q9H5L6)
active: [1] -0.675
inactive: alvocidib -0.249 | Tubastatin A 0.053 | defactinib -0.067 | [5] 0.476 | encorafenib -0.009 | [3] 0.085 | [4] 0.179 | lapatinib -0.035 | pictilisib -0.154 | crizotinib -0.203 | duvelisib 0.012 | gandotinib 0.429 | tozasertib -0.045 | doramapimod 0.009 | bafetinib -0.007 | [2] 0.323

UBAP2 (UniProt Q5JV08)
inactive: alisertib -0.165 | gefitinib -0.139

TGFBR1 isoform 2 (UniProt P36897)
inactive: [6] 0.156 | [5] -0.004 | encorafenib -0.017 | [3] 0.077 | duvelisib -0.004 | tozasertib 0.022

UBAP2, A0A0D9SFI5
inactive: crizotinib -0.037 | doramapimod -0.056

TMPO isoform 2 (UniProt P42167)
inactive: defactinib 0.058 | [5] 0.186 | encorafenib -0.113 | [3] -0.14 | pictilisib 0.04 | duvelisib -0.041 | tozasertib -0.029 | bafetinib -0.026

UBAP2L (UniProt F8W726)
inactive: defactinib 0.06 | [4] 0.093 | lapatinib -0.15 | crizotinib 0.098 | doramapimod -0.068

UBAP2L isoform 1 (UniProt Q14157)
inactive: Tubastatin A -0.006 | alisertib 0.032 | gefitinib -0.088 | pictilisib -0.116 | crizotinib 0.376 | doramapimod -0.26 | bafetinib 0.56

TNIK (UniProt C9J338)
inactive: alvocidib -0.155 | [6] -0.211 | defactinib -0.014 | [5] 0.306 | encorafenib -0.012 | [3] 0.005 | [4] 0.076 | lapatinib -0.042 | pictilisib -0.023 | crizotinib -0.075 | duvelisib 0.115 | gandotinib 0.344 | tozasertib 0.012 | doramapimod 0.005 | bafetinib -0.258 | [2] 0.344
active: [1] -0.443

TLE3 (UniProt H0YL70)
inactive: [5] 0.153 | duvelisib 0.037

TXNRD2 isoform 3 (UniProt Q9NNW7)
inactive: Tubastatin A 0.072 | [6] 0.194

UCP2 (UniProt P55851)
inactive: Tubastatin A 0.182 | defactinib 0.096 | alisertib 0.033 | gefitinib 0.045 | doramapimod -0.141
active: crizotinib -0.441

TENM4 (UniProt Q6N022)
inactive: alvocidib 0.03 | [4] 0.024 | lapatinib -0.169 | pictilisib -0.065 | crizotinib -0.07 | [1] 0.415 | gandotinib -0.028 | doramapimod -0.068 | bafetinib -0.148 | [2] -0.032

TCF3 isoform 2 (UniProt P15923)
inactive: Tubastatin A 0.055 | [6] 0.214 | crizotinib -0.048 | doramapimod 0.092

TBK1 (UniProt Q9UHD2)
active: [6] 0.528 | crizotinib 0.469
inactive: Tubastatin A -0.16 | defactinib 0.328 | [5] -0.035 | encorafenib 0.014 | [3] -0.293 | alisertib 0.039 | [4] -0.007 | gefitinib -0.032 | lapatinib 0.042 | pictilisib 0.054 | [1] -0.059 | duvelisib -0.046 | gandotinib 0.342 | tozasertib 0.314 | doramapimod -0.024 | bafetinib 0.007 | [2] -0.044

UBR4 isoform 4 (UniProt Q5T4S7)
Chain of UniProt Q5T4S7 (Q5T4S7 whole entry, looked up): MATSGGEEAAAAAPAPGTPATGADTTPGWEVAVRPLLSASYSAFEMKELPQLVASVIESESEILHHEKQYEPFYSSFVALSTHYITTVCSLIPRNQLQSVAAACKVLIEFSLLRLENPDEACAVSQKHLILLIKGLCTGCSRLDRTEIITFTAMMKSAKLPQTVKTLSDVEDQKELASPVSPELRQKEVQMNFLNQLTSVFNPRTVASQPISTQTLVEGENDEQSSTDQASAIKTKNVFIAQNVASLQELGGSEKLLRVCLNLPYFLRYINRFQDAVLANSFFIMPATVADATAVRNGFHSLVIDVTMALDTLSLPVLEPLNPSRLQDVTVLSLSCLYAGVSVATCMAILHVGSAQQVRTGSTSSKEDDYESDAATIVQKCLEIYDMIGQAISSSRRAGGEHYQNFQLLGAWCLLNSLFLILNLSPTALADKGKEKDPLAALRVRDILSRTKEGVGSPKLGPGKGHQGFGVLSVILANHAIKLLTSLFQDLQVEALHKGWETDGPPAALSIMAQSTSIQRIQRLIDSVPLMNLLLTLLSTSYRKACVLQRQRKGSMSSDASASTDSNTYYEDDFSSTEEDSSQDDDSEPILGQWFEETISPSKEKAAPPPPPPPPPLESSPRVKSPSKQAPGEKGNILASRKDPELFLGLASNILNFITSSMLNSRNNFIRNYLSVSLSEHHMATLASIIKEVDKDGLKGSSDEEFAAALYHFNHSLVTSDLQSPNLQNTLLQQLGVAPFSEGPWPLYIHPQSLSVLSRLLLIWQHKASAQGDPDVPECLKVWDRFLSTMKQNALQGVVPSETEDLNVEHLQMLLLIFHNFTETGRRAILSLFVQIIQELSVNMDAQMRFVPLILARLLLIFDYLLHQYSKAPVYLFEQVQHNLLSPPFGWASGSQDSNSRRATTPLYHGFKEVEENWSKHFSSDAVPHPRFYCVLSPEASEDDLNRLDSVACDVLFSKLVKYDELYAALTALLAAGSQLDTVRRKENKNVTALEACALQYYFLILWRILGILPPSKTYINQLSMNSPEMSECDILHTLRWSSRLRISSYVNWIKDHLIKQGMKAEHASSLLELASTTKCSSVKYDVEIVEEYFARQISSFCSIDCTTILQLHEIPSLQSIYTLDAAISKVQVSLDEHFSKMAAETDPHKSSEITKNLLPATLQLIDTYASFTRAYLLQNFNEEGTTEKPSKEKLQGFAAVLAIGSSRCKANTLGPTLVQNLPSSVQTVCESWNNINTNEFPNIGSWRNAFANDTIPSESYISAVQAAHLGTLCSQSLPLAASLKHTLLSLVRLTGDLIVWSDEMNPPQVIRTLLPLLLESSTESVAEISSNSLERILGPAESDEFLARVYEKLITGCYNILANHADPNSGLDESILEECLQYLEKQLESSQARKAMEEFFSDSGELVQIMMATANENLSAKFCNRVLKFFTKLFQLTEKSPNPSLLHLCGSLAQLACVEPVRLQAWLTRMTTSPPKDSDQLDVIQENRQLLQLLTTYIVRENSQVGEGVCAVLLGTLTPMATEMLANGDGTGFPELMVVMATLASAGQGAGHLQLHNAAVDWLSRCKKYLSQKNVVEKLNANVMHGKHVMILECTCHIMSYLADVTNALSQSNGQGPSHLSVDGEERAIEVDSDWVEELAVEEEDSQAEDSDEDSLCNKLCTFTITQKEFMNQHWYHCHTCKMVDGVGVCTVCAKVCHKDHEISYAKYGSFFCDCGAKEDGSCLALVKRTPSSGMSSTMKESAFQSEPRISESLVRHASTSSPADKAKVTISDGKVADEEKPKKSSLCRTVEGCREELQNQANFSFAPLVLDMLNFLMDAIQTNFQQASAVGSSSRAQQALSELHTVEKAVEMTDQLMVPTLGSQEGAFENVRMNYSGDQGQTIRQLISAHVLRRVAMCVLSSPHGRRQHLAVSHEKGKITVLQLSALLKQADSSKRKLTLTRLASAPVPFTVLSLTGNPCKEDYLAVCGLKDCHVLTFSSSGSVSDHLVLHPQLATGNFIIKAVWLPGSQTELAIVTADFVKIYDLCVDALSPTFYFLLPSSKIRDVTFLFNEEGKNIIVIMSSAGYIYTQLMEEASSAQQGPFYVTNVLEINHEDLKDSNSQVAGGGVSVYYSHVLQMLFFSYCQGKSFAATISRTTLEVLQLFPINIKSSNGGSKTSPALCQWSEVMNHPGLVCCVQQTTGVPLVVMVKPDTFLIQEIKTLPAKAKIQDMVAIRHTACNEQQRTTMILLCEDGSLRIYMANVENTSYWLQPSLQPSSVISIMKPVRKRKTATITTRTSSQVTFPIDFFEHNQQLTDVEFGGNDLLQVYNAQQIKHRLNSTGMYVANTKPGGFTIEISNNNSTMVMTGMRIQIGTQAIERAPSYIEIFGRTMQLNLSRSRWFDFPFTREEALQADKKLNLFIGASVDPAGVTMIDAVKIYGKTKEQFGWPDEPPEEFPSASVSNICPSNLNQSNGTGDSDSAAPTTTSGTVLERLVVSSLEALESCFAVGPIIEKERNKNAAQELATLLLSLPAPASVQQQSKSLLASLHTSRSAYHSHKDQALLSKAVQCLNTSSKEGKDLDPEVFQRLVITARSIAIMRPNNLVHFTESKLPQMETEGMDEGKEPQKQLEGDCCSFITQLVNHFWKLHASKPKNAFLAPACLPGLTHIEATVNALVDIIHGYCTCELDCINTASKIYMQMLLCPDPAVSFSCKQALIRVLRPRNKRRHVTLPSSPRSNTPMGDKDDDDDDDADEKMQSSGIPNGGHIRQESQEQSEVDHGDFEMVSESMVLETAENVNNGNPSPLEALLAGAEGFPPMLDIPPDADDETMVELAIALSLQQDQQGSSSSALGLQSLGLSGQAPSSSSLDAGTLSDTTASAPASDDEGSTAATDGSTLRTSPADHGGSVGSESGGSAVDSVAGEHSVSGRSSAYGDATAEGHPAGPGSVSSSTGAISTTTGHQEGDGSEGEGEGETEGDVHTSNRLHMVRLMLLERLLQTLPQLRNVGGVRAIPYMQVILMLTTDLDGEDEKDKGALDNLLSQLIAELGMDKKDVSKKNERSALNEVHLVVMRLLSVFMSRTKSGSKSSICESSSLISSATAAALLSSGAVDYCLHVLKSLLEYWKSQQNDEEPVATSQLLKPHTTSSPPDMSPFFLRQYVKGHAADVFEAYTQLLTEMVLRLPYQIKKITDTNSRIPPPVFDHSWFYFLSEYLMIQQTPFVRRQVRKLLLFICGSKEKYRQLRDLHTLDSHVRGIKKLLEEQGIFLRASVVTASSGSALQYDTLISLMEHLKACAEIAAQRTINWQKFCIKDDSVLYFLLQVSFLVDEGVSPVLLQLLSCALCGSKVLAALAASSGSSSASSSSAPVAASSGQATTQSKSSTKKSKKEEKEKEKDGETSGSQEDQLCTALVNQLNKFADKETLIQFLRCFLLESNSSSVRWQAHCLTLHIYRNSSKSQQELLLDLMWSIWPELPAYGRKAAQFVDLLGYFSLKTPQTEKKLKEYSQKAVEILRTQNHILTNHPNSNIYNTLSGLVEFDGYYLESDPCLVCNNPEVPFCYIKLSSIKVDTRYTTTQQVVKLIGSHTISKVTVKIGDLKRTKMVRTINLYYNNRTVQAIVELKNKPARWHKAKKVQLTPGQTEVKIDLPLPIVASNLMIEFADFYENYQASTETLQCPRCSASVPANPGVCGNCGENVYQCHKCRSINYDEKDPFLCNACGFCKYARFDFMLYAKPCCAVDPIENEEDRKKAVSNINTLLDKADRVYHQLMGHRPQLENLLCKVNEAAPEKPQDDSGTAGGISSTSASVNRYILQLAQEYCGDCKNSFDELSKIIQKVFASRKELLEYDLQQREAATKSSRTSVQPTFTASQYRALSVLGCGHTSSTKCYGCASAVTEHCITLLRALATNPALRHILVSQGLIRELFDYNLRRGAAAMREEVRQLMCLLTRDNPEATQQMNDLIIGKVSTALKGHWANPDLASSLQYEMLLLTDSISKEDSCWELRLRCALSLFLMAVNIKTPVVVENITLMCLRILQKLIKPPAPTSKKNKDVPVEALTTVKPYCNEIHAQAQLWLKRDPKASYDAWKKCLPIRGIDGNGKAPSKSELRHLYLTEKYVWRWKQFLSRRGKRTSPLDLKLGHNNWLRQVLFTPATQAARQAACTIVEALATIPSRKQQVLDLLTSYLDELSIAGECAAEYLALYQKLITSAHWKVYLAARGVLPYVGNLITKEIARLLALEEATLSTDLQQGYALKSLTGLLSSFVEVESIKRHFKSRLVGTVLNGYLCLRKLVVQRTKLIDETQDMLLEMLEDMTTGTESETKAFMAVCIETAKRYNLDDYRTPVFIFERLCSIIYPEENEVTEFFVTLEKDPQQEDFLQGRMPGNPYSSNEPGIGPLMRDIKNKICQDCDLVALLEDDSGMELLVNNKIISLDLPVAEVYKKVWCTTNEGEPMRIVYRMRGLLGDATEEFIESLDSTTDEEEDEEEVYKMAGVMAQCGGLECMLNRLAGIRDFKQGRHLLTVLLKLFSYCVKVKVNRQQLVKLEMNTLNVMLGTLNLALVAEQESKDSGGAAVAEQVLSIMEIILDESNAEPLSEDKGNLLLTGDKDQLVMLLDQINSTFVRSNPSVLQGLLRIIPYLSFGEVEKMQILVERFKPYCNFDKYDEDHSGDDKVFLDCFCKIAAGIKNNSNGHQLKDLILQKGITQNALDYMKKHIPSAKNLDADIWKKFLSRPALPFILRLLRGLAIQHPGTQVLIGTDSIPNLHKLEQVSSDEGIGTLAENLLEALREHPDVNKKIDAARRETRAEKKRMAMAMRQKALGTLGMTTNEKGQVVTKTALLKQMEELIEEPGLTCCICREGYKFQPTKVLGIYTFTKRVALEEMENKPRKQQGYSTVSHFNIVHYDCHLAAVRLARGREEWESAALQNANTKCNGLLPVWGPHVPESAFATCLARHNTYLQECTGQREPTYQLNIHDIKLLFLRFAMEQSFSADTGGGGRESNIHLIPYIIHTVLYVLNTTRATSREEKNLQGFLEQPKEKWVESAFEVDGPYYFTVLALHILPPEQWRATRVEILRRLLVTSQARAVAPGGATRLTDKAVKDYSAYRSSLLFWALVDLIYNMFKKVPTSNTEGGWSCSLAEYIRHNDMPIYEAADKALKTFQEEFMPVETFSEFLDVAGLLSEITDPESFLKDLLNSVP
inactive: Tubastatin A -0.337 | [6] -0.16 | defactinib -0.032 | [5] 0.144 | encorafenib -0.028 | [3] 0.062 | [4] 0.064 | lapatinib 0.146 | duvelisib -0.143 | tozasertib 0.079

TCF4 (UniProt P15884)
inactive: alvocidib 0.005 | Tubastatin A -0.282 | [5] -0.009 | encorafenib 0.17 | [3] -0.099 | alisertib 0.078 | [4] 0.212 | gefitinib 0.06 | lapatinib -0.212 | crizotinib 0.128 | [1] 0.039 | duvelisib 0.039 | gandotinib -0.022 | tozasertib -0.044 | doramapimod -0.099 | [2] 0

TMEM14C (UniProt Q9P0S9)
active: Tubastatin A -0.463
inactive: [6] 0.033 | defactinib 0.205 | [5] 0.011 | encorafenib 0.004 | [3] 0.022 | alisertib -0.011 | [4] -0.168 | gefitinib 0.003 | lapatinib 0.123 | pictilisib 0.162 | crizotinib -0.087 | duvelisib 0.016 | tozasertib -0.099 | doramapimod 0.002 | bafetinib -0.094

TCF20 (UniProt Q9UGU0)
inactive: alvocidib -0.017 | [6] 0.01 | [4] 0.167 | lapatinib -0.049 | pictilisib -0.034 | crizotinib 0.019 | [1] 0.011 | duvelisib 0.094 | gandotinib 0.108 | doramapimod -0.032 | bafetinib -0.001 | [2] -0.005
active: [5] 0.615

UBN1 (UniProt Q9NPG3)
inactive: alvocidib -0.176 | defactinib -0.044 | [5] -0.076 | encorafenib 0.059 | [3] 0.088 | [4] 0.09 | lapatinib -0.187 | crizotinib -0.042 | [1] -0.057 | duvelisib -0.092 | gandotinib 0.215 | tozasertib 0.069 | doramapimod -0.256 | [2] 0.308

TMC1 (UniProt Q8TDI8)
inactive: Tubastatin A -0.088 | [6] -0.028 | defactinib -0.002 | encorafenib 0.03 | [3] 0.054 | alisertib 0.216 | [4] 0.021 | gefitinib 0.215 | lapatinib -0.134 | crizotinib -0.262 | tozasertib 0.074 | doramapimod 0.252

TFPT (UniProt P0C1Z6)
inactive: [6] -0.041 | [4] 0.027 | lapatinib -0.004 | pictilisib 0.032 | duvelisib -0.005 | bafetinib -0.004
active: [5] 0.381

TRAF7 (UniProt Q6Q0C0)
inactive: alvocidib 0.058 | Tubastatin A -0.008 | defactinib 0.141 | [5] 0.025 | encorafenib 0.015 | [3] -0.11 | alisertib -0.05 | gefitinib -0.099 | crizotinib -0.01 | [1] -0.241 | duvelisib -0.029 | gandotinib -0.128 | tozasertib 0.124 | doramapimod 0.122 | [2] 0.127

TASP1 (UniProt Q9H6P5)
inactive: Tubastatin A 0.087 | [6] -0.119 | [5] 0.112 | encorafenib -0.035 | [3] 0.103 | alisertib -0.151 | [4] -0.048 | gefitinib -0.046 | lapatinib 0.009 | pictilisib -0.217 | crizotinib -0.086 | duvelisib 0 | tozasertib -0.002 | doramapimod 0.053 | bafetinib -0.235

TFPI isoform 2 (UniProt P10646)
inactive: defactinib -0.109 | crizotinib 0.045 | doramapimod -0.121

TLK2 isoform 3 (UniProt Q86UE8)
inactive: alvocidib 0.007 | [1] 0.012 | gandotinib 0.009 | [2] -0.101

TTC37 (UniProt Q6PGP7)
inactive: Tubastatin A 0.072 | [6] -0.13 | defactinib -0.061 | [5] 0.185 | alisertib 0.032 | [4] 0.043 | gefitinib 0.081 | lapatinib -0.157 | pictilisib -0.03 | crizotinib -0.202 | duvelisib 0.096 | doramapimod 0.069 | bafetinib -0.26

TCF3 (UniProt X6REB3)
inactive: alvocidib -0.168 | defactinib -0.149 | [1] -0.081 | gandotinib 0.269 | [2] 0.105

TJP1 (UniProt H0Y3R8)
inactive: alvocidib 0.079 | [1] 0.068 | gandotinib -0.057 | [2] -0.063

TEDC1 (UniProt Q86SX3)
inactive: Tubastatin A -0.254 | [6] 0.038 | [5] 0.051 | encorafenib 0.094 | [3] 0.047 | alisertib -0.019 | [4] -0.008 | gefitinib 0.047 | lapatinib -0.064 | crizotinib -0.078 | duvelisib 0.159 | tozasertib -0.103 | doramapimod 0.009
